Results: the supplement of paper PMC11732987, “Enantioselective OTUD7B fragment discovery through chemoproteomics screening and high-throughput optimisation” (Communications Chemistry, 2025)

Key:
Experiment in all cases: log2 ratio of Biotin-Ahx-Ub-VS probe labelling (fragment/DMSO); higher = less target engagement (more negative = stronger competition), active = hit call of the paper (q ≤ 0.05, log2 ratio ≤ -1)
Conditions in all cases: compound concentration: 200 uM; treatment time: 3 h
[1] = biological target: USP34 (UniProt Q70CQ2)
Procedure, shortened: (§1)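 Average log2 ratios of fragment over vehicle were obtained by unpaired t-test from global-median-normalised Spectronaut label-free quantities. Proteins with ≥2 unique peptides were included. HEK293T lysate (495 µg per sample) was treated in triplicate with fragment at 200 µM or vehicle for 3 h, then with Biotin-Ahx-Ub-VS at 0.5 µM final for 1 h, and labelled DUBs were NeutrAvidin-enriched and run by diaPASEF LC-MS/MS.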

[2] = biological target: T1, USP36 (UniProt Q9P275)
T1 sequence (whole entry): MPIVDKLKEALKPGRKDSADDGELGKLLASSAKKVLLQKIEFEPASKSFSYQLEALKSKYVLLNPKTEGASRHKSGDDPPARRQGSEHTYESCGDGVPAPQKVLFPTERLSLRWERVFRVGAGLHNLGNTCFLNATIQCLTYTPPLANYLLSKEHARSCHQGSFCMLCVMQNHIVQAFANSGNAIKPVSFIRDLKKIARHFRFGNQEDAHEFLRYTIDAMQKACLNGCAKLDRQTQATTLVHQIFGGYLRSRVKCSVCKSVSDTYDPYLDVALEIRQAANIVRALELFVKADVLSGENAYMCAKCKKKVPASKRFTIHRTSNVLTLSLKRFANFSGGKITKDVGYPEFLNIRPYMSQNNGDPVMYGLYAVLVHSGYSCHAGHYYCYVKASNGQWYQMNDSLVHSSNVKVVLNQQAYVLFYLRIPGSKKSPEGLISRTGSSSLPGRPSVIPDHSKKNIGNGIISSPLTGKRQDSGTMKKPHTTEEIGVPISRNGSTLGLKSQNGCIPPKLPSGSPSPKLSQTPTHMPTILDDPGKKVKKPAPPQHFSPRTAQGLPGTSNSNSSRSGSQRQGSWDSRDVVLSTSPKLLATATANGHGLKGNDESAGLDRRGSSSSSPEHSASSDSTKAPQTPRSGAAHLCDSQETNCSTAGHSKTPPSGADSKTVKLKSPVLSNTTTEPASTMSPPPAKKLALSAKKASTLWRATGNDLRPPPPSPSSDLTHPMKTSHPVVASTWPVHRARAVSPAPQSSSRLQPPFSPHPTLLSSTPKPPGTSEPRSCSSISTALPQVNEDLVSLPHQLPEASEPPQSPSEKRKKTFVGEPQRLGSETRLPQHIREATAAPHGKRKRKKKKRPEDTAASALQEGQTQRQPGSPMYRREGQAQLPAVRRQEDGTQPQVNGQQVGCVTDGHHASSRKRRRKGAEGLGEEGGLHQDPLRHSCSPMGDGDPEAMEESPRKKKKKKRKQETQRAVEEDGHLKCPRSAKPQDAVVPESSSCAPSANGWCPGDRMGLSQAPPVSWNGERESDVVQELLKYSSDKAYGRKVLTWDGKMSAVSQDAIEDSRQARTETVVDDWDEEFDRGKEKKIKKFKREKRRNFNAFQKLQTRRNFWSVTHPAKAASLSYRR
Procedure, shortened: as §1

[3] = biological target: T2, USP38 (UniProt Q8NB14)
T2 sequence (whole entry): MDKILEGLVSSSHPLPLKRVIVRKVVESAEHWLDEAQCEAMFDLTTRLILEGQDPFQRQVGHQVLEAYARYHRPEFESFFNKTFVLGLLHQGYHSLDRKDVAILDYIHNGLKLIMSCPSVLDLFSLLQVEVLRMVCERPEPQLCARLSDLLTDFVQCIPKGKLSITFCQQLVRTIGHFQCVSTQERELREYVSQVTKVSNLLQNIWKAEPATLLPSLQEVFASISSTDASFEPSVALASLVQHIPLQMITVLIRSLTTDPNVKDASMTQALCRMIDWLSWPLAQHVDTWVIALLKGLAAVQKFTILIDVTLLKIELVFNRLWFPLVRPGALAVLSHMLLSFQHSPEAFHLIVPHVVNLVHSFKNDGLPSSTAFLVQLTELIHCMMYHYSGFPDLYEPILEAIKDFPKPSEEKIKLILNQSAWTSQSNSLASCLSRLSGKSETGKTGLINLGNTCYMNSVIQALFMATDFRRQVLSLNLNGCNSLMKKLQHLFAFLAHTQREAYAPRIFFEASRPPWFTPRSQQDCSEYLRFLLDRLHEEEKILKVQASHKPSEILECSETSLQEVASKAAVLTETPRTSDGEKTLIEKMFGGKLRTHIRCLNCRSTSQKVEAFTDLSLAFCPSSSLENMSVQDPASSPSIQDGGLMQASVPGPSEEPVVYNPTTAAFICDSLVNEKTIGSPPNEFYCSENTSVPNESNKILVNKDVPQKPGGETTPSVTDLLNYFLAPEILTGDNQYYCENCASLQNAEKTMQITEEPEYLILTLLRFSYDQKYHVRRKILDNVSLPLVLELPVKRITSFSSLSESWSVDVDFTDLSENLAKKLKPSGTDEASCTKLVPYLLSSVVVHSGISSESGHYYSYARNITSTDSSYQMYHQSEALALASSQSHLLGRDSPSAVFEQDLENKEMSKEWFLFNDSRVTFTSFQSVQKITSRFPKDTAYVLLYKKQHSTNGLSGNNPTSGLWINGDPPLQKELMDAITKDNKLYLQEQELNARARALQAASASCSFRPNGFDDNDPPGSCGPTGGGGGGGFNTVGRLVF
Procedure, shortened: as §1

[4] = biological target: T3, USP39 (UniProt Q53GS9)
T3 sequence (whole entry): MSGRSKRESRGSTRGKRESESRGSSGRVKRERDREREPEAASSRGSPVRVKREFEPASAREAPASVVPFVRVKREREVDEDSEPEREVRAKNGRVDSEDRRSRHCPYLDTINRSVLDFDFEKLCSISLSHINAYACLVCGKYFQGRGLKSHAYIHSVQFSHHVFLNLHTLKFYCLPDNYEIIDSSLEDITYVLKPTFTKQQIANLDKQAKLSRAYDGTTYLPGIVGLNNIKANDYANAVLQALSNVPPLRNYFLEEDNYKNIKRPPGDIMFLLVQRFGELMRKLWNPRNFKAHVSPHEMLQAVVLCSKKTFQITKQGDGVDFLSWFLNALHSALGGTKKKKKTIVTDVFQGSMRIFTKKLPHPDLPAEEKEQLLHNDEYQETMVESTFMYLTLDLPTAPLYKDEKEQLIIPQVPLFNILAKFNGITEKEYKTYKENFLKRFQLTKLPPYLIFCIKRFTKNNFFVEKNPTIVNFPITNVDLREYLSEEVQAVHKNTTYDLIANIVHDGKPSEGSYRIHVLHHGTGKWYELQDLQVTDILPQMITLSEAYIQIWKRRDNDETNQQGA
Procedure, shortened: as §1

[5] = biological target: T4, USP4 (UniProt Q13107)
T4 sequence (whole entry): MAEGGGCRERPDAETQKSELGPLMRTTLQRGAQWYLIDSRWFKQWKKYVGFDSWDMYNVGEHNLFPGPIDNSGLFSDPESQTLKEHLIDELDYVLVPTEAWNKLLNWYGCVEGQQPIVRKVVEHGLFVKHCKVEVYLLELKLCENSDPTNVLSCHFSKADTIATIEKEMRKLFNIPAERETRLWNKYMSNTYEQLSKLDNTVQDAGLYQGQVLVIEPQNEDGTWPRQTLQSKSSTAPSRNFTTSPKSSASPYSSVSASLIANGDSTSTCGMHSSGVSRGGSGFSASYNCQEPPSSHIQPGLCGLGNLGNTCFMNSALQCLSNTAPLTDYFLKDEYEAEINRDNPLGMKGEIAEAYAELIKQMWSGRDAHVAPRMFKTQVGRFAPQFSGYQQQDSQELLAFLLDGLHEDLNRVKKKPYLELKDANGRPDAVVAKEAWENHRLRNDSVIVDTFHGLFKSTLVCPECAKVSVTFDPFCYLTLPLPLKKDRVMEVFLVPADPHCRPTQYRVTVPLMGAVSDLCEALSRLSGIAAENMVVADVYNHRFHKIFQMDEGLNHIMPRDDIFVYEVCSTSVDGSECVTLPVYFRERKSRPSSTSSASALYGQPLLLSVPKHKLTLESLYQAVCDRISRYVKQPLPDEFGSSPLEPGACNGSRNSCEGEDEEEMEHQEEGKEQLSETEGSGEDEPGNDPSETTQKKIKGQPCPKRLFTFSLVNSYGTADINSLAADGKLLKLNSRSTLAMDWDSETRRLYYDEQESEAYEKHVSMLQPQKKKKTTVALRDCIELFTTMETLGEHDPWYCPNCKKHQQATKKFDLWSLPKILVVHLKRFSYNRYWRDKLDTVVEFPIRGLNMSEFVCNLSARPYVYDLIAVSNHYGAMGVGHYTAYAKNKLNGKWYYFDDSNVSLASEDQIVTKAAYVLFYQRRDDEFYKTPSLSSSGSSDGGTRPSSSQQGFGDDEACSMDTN
Procedure, shortened: as §1

Measured: log2 ratio of Biotin-Ahx-Ub-VS probe labelling

Sequence of USP34 (Q70CQ2 whole entry, the tested form may be a part): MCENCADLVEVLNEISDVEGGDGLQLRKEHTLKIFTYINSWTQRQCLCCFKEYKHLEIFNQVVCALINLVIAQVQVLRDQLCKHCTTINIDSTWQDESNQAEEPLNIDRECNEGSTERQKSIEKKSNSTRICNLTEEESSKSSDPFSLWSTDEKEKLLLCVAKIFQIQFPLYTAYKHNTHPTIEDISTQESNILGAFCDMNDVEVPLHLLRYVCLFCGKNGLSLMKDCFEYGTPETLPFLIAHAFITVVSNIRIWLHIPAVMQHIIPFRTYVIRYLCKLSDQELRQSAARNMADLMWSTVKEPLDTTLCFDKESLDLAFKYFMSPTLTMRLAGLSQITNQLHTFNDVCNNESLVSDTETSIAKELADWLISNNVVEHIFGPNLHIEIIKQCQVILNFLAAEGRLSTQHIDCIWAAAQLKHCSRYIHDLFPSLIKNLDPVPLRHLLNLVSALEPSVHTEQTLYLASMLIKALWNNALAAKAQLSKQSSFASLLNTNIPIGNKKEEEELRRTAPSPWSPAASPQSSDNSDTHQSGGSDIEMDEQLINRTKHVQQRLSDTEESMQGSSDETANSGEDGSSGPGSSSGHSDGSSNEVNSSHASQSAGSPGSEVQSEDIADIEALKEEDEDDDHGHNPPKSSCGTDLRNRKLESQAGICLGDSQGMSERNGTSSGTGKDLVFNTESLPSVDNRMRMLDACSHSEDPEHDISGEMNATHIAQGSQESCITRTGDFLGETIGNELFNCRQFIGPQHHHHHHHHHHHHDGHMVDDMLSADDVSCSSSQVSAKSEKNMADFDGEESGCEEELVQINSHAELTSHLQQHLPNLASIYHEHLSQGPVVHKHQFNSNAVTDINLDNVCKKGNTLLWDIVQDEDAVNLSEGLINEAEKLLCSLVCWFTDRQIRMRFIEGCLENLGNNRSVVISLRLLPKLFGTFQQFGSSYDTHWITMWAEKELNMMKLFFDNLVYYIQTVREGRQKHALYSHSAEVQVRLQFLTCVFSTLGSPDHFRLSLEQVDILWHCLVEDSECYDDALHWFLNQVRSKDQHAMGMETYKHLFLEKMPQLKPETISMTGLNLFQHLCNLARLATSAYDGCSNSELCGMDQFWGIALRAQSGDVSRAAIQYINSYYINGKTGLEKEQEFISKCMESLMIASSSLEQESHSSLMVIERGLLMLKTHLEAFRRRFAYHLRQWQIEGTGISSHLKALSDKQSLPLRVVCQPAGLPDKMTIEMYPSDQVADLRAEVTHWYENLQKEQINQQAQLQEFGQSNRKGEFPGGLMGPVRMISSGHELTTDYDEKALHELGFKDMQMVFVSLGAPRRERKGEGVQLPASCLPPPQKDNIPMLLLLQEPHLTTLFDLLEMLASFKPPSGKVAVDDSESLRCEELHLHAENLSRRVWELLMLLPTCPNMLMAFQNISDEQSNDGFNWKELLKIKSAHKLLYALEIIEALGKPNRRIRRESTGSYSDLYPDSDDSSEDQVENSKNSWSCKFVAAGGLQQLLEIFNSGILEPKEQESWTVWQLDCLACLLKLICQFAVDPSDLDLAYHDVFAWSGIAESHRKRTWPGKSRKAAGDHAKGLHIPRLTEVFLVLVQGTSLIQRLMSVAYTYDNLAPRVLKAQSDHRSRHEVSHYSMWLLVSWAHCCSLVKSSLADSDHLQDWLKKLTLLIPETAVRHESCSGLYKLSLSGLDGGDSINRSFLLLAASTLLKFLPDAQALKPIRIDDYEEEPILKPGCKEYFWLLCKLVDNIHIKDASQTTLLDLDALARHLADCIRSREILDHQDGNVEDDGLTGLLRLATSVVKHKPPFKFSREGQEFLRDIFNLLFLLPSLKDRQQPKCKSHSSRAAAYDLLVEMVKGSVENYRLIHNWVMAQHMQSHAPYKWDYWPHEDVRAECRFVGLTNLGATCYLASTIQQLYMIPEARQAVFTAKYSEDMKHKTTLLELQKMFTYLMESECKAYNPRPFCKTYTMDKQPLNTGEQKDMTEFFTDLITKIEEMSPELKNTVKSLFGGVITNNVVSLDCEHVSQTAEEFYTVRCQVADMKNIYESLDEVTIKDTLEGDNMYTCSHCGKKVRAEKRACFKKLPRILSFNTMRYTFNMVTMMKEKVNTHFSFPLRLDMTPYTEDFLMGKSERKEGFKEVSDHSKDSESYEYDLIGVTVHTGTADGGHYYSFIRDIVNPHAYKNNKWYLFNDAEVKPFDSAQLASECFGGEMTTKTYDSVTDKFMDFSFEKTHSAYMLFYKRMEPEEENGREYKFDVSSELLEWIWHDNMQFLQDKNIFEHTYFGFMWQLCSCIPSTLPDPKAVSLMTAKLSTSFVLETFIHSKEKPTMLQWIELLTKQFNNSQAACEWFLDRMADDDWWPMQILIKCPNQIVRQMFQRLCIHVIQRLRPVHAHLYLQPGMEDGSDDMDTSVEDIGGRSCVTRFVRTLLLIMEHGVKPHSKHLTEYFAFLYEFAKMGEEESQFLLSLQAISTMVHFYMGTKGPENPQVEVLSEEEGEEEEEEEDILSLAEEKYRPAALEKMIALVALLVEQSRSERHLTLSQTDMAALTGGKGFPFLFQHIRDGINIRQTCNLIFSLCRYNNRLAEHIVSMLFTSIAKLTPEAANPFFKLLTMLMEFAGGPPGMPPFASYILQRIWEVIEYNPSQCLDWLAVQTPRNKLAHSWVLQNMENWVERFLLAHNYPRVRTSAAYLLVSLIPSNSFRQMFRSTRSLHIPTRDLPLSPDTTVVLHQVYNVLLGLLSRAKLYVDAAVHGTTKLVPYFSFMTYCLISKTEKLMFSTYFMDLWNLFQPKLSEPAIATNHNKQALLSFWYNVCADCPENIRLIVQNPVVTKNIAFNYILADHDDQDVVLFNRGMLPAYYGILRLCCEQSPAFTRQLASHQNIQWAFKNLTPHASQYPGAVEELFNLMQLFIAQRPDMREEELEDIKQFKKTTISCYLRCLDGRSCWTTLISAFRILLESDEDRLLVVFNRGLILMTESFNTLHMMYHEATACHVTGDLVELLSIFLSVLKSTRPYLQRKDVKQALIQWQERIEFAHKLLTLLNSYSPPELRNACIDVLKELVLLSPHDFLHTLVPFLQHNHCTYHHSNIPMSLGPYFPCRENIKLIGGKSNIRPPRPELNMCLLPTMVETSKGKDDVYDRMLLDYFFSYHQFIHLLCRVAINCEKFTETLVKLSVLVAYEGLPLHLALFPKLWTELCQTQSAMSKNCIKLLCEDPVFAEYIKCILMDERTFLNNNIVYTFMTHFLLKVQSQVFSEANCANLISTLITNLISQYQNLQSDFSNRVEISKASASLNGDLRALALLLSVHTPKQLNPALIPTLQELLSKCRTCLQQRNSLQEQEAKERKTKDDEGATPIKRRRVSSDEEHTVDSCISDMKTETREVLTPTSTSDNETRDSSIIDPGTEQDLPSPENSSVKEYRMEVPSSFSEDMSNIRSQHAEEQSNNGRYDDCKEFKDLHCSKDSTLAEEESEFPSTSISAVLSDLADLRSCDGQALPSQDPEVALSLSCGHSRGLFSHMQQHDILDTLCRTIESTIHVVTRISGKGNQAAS

Cc1cc(CC(C)NC(=O)CCl)n[nH]1 (stereo not given)
inactive: [1] -0.00217 | [2] -0.0115 | [3] -0.279 | [4] -0.196 | [5] -0.0597
